Test results: PubChem BioAssay
Activity calls are given as the source filed them.

Columns and labels:
[1] = optical density shifts of acrAB sulA E. coli – strain DRC41, OD650, 48 h, E. coli filamentation inducer project, primary screen (AID 1152); settings: higher = more signal, called active from +8 up or from −8 down;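 further: E. coli MC1000 strain DRC41 lacking acrAB efflux pump and sulA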
[2] = probe aLefty1 binding on compound microarray – biochemical, small-molecule microarray, 635/667 nm fluorescence, primary screen (AID 1153); settings: higher = more signal;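 further: score merges spot fluorescence with signal-to-noise ratio from the scanned slide images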
[3] = plasmodial surface anion channel blockers, osmotic lysis – cell-based, P. falciparum Indochina, OD700, 1 h, primary screen (AID 1154); settings: P. falciparum Indochina infected RBC osmotic lysis, higher = more signal, called active from +8 up or from −8 down
[4] = plasmodial surface anion channel blockers, osmotic lysis – cell-based, P. falciparum Indochina, OD700, 2 h, primary screen (AID 1155);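 further: lysis reports solute entry through the parasite surface anion channel PSAC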; settings: P. falciparum Indochina infected erythrocytes, higher = more signal, called active from +8 up or from −8 down
[5] = changes in parasitized red cell lysis, either direction – P. falciparum Indochina, OD700, 3 h, PSAC antagonist project, primary screen (AID 1156); settings: P. falciparum-infected erythrocytes, osmotic lysis, higher = more signal, called active from +8 up or from −8 down
[6] = plasmodial surface anion channel blockers, osmotic lysis – cell-based, P. falciparum Indochina, OD700, 18 h, primary screen (AID 1157); settings: P. falciparum Indochina infected erythrocytes, osmotic lysis OD700, 18 h; higher = more signal, called active from +8 up or from −8 down
[7] = S6 kinase pathway phospho-S6 level changes – cell-based, A549, cytoblot, luminescence, serum-stimulated, primary screen (AID 1158); settings: 5 h, higher = more signal;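 further: serum-stimulated A549 lung adenocarcinoma cells; signal is phosphorylated S6 detected by cytoblot immunostaining with HRP secondary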
[8] = target: NADPH oxidase 2 (Homo sapiens) (UniProt P04839); assay: compounds shifting NOX2 Amplex Red fluorescence – cell-based, HEK293-NOX2, PMA-stimulated, NOX inhibitor project, primary screen (AID 1159); settings: 45 min, higher = more signal, called active from +8 up or from −8 down; further: test concentration not given here
[9] = target: NADPH oxidase 4 (Homo sapiens) (UniProt Q9NPH5); assay: compounds shifting NOX4 Amplex Red fluorescence – cell-based, HEK293-NOX4, tetracycline-induced, NOX inhibitor project, primary screen (AID 1160); settings: HEK293-NOX4, Amplex Red H2O2 fluorescence, 45 min; higher = more signal, called active from +8 up or from −8 down
[10] = target: NADPH oxidase 5 (Homo sapiens) (UniProt Q96PH1); assay: compounds shifting NOX5 Amplex Red fluorescence – cell-based, HEK293-NOX5, NOX inhibitor project, primary screen (AID 1161); settings: HEK293-NOX5, ionomycin, 45 min, higher = more signal
Sequence of NADPH oxidase 5 (Homo sapiens) (Q96PH1 whole entry, looked up): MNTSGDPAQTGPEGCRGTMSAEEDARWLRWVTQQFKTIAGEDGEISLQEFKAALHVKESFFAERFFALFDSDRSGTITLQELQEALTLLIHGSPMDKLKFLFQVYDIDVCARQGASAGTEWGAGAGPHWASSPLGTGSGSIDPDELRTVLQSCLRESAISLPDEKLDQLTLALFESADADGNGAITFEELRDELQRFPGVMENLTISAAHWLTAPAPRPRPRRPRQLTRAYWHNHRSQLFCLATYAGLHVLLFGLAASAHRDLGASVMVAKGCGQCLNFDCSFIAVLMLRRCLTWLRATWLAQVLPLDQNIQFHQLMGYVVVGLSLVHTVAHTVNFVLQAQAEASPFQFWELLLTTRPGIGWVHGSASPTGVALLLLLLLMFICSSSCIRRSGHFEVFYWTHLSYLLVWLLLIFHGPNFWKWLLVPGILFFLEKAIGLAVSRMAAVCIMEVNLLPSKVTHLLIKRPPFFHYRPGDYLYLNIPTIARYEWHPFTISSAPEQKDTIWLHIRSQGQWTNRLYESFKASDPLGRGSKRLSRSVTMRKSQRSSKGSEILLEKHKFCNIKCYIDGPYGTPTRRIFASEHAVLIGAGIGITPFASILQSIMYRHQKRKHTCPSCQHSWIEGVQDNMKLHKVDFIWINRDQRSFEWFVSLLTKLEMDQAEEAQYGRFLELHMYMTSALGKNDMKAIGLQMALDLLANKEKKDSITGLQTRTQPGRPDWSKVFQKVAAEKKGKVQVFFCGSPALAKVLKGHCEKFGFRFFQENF

Sequence of NADPH oxidase 2 (Homo sapiens) (P04839 whole entry, looked up): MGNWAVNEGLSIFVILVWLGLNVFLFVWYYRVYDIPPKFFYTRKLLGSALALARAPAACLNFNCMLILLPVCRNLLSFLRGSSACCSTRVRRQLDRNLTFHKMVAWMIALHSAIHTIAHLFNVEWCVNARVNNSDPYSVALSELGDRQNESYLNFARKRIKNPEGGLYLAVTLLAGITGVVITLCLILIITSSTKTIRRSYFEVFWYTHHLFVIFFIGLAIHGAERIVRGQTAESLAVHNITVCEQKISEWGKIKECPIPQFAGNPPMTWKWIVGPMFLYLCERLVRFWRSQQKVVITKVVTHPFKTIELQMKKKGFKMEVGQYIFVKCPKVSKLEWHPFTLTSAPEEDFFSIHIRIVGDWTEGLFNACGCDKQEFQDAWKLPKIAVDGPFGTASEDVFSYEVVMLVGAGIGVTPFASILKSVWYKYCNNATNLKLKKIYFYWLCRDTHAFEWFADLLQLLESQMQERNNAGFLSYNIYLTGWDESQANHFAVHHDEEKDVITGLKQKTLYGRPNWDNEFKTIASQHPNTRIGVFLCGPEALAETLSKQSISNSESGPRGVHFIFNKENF
Sequence of NADPH oxidase 4 (Homo sapiens) (Q9NPH5 whole entry, looked up): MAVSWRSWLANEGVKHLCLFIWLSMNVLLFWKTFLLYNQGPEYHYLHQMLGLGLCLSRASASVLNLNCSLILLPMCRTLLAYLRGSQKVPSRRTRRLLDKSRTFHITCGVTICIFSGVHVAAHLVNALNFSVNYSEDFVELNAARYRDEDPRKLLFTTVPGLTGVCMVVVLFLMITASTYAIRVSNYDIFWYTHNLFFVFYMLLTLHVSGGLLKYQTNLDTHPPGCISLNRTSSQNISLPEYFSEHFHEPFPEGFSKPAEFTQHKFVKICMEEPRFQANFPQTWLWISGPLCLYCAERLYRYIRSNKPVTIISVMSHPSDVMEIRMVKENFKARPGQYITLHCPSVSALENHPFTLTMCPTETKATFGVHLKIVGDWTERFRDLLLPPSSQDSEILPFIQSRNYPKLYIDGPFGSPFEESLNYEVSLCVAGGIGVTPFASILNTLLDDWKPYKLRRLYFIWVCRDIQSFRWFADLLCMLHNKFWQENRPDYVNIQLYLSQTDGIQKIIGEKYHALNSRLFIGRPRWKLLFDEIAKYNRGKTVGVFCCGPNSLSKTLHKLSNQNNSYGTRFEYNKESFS

Compound | z-score [1] | composite z-score [2] | z-score [3] | z-score [4] | z-score [5] | z-score [6] | z-score [7] | z-score [8] | z-score [9] | z-score [10]
C=C(CCCC)C(=O)CC[C@H](OC(=O)c1ccccc1-c1ccccc1C(=O)O)c1ccc(CO)o1 | -0.002 (inactive) | -0.0984 | 1.69 (inactive) | 0.241 (inactive) | 1.2 (inactive) | 0.16 (inactive) | -0.16 | 0.333 (inactive) | -0.269 (inactive) | -1.15
CC(C)[C@H]1COC(=O)N1C(=O)[C@H]1[C@@H](c2ccccc2)N(c2ccccc2)O[C@@H]1C | 1.46 (inactive) | -0.147 | 0.744 (inactive) | 0.233 (inactive) | -0.648 (inactive) | 0.206 (inactive) | 0.958 | -0.515 (inactive) | -0.138 (inactive) | -2.5
CC(C)(C)OC(=O)CC[C@]1(C(=O)NCC(O)CO)N=C(c2ccc(OCCCO)cc2)O[C@H]1c1ccccc1CN=[N+]=[N-] (stereo not given in full) | -0.207 (inactive) | 0.975 | 17.2 (active) | 2.39 (inactive) | 0.471 (inactive) | 0.297 (inactive) | -0.832 | 1.38 (inactive) | 1.57 (inactive) | 2.2
Cc1ccc(S[C@]2(C(=O)NCCCN(C)C)CC(=O)N(Cc3ccccc3)[C@@H]2c2ccc(CO)cc2)cc1 | 0.239 (inactive) | 0.136 | 2.24 (inactive) | 0.077 (inactive) | 1.5 (inactive) | 0.013 (inactive) | 0.161 | -3.38 (inactive) | 0.6 (inactive) | 1.89
C=CC[C@@]1(C(=O)OC)N=C(c2ccc(OCCCO)cc2)O[C@@H]1c1ccccc1CN=[N+]=[N-] | 1.24 (inactive) | 0.0674 | 26.9 (active) | 18.7 (active) | -0.26 (inactive) | 3.48 (inactive) | 1.79 | -4.05 (inactive) | 0.419 (inactive) | -3.1
O=c1cccc(-c2cccc3ccccc23)o1 | 0.109 (inactive) | 0.106 | 6.68 (inactive) | 1.37 (inactive) | -0.276 (inactive) | 0.832 (inactive) | -0.312 | -0.112 (inactive) | -2.39 (inactive) | -0.0533
CC(C)NC(=O)[C@@H]1c2ccccc2C(=O)N(C2CCCCC2)[C@H]1c1ccc(CO)cc1 | -0.359 (inactive) | -0.101 | -0.521 (inactive) | 0.169 (inactive) | -0.113 (inactive) | -0.136 (inactive) | -0.061 | 0.664 (inactive) | 0.822 (inactive) | 0.802
COCCCNC(=O)[C@@]1(C)c2ccccc2C(=O)N(Cc2ccccc2)[C@H]1c1ccc(CO)cc1 | -0.0509 (inactive) | 0.114 | 2.68 (inactive) | 0.179 (inactive) | 2.67 (inactive) | -0.487 (inactive) | 2.82 | -1.63 (inactive) | -2.44 (inactive) | -2.66
C=C(/C(=C/C[C@@H](OC(=O)c1ccncc1)c1ccc(CO)o1)c1cc(C(=O)OC)ccc1OC)C(C)C | 0.694 (inactive) | 0.107 | 6.4 (inactive) | 1.47 (inactive) | 2.63 (inactive) | 0.529 (inactive) | 0.57 | -0.0543 (inactive) | -0.699 (inactive) | -0.86
COc1ccccc1CN1C(=O)c2ccccc2[C@](Cc2ccccc2I)(C(=O)NCc2ccccc2)[C@@H]1c1ccc(CO)cc1 | -0.0738 (inactive) | 0.183 | 2.14 (inactive) | -0.0098 (inactive) | 0.826 (inactive) | -0.308 (inactive) | -0.266 | 0.102 (inactive) | 0.377 (inactive) | 1.34
CC1(C)C(=O)C(c2ccccc2)=C2CN3C(=O)N(CCc4ccccc4)C(=O)C3(Cc3ccccc3)C=C21 (stereo not given) | -1.23 (inactive) | 0.647 | 2.06 (inactive) | 0.541 (inactive) | 0.483 (inactive) | 0.861 (inactive) | -0.196 | -0.147 (inactive) | 0.405 (inactive) | -1.62
C=CCC(OC(C)=O)[C@@H]1[C@@H](N(Cc2cc3ccccc3o2)C(=O)c2ccc(-c3ccccc3)cc2)c2cc(OCCCO)ccc2N1C(=O)Cc1ccc2ccccc2c1 (stereo not given in full) | -0.0233 (inactive) | -0.0984 | 0.574 (inactive) | -0.344 (inactive) | -0.145 (inactive) | 0.26 (inactive) | 0.233 | 0.972 (inactive) | -0.906 (inactive) | 1.53
C=CCN1C(=O)[C@]2(COC(c3ccc(OCCCO)cc3)=N2)Cc2ccccc21 | 0.773 (inactive) | 0.228 | 23.7 (active) | 7.4 (inactive) | 3.23 (inactive) | 0.181 (inactive) | 1.3 | -2.29 (inactive) | 0.0437 (inactive) | -2.56
O=[N+]([O-])c1ccc(C[n+]2ccc(CCCO)cc2)o1 | -0.934 (inactive) | -0.0162 | 1.21 (inactive) | 0.331 (inactive) | 0.616 (inactive) | 0.377 (inactive) | 0.437 | 0.00328 (inactive) | -3.09 (inactive) | -0.4
CCCCN1CC=CC23O[C@@H]4/C=C\CCCOC(=O)C4[C@H]2C(=O)N(C(C)CO)[C@@H]3C1=O (stereo not given in full) | 0.65 (inactive) | -0.206 | 1.43 (inactive) | 1.06 (inactive) | 1.96 (inactive) | 0.405 (inactive) | 0.199 | 0.889 (inactive) | 0.124 (inactive) | 1.5
CC(C)N1C(=O)c2ccccc2[C@](C)(C(=O)NC2CC2)[C@@H]1c1ccc(CO)cc1 | 0.897 (inactive) | 0.0451 | 0.838 (inactive) | 0.122 (inactive) | -0.173 (inactive) | 0.475 (inactive) | -0.0085 | -0.987 (inactive) | -0.354 (inactive) | -0.547
COc1ccc(C#Cc2ccc3c(c2)[C@]2(C(=O)N3)[C@H](C(=O)N3CCN(c4ncccn4)CC3)[C@H]3C(=O)O[C@H](c4ccccc4)[C@H](c4ccccc4)N3[C@@H]2c2ccc(O)cc2)cc1 | -0.475 (inactive) | 0.583 | 1.5 (inactive) | 1.59 (inactive) | 0.474 (inactive) | 0.686 (inactive) | -0.2 | 1.25 (inactive) | -0.171 (inactive) | -0.146
CCCCC(=O)N(Cc1ccccc1F)[C@@H]1CC(C(=O)NCCO)=C[C@H](Oc2c(I)cc(CO)cc2OC)[C@H]1O | 0.381 (inactive) | 0.298 | 5.42 (inactive) | 3.13 (inactive) | 2.17 (inactive) | 1.48 (inactive) | 0.245 | 1.27 (inactive) | 0.438 (inactive) | -3.95
CCOC1=C2C(c3ccc(C)cc3)N(S(=O)(=O)c3ccc(C)cc3)CC2n2c(=O)n(-c3ccccc3)c(=O)n2C1 (stereo not given) | -0.346 (inactive) | 0.175 | 1.08 (inactive) | 1.32 (inactive) | 0.458 (inactive) | 0.807 (inactive) | -0.0263 | 1.22 (inactive) | 0.965 (inactive) | 0.536
Cc1ccc(N2C(=O)c3ccccc3[C@@H](C(=O)NCC(C)C)[C@@H]2c2ccc(CO)cc2)nc1 | 0.569 (inactive) | -0.0186 | 3.15 (inactive) | 0.48 (inactive) | 1.38 (inactive) | 0.231 (inactive) | 0.0174 | -0.0277 (inactive) | 0.918 (inactive) | 0.84
CC(=O)NCCCC[C@@H]1NC(=O)[C@@H]2C[C@H](C(=O)NCCCCCC[N+](C)(C)C)[C@H](c3cccc(OCCO)c3)N2C1=O | 0.0924 (inactive) | 0.156 | 2.99 (inactive) | 0.591 (inactive) | -0.956 (inactive) | 0.325 (inactive) | -0.507 | 1.09 (inactive) | 0.91 (inactive) | 0.593
